# PubChem BioAssay (Tox21)
# Inconclusive results are not listed. A call without a number means that no potency is given here. The source made the active and inactive calls. The call rests on the fitted dose curve.
# Experiment: p53 small molecule agonists, cell-based qHTS assay with human liver microsomes (AID 1963577);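 further: p53 response element beta-lactamase reporter cells with liver microsomes plus NADPH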
# In short: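 Compounds act here after metabolic activation: human liver microsomes and NADPH, both at 0.5 mg/mL final, were co-added to p53RE-bla cells. Incubation ran 16 h at 37 C, followed by LiveBLAzer detection.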
row,Compound,Potency
1,CCNc1nc(Cl)nc(NCC)n1,inactive
2,CCOC(=O)C(O)(c1ccc(Cl)cc1)c1ccc(Cl)cc1,inactive
3,COC(=O)c1ccc(CBr)cc1,inactive
4,Nc1ncc([N+](=O)[O-])s1,inactive
5,CCCCON=O,inactive
6,CCCCCCCCCCCOC(=O)c1ccccc1C(=O)OCCCCCCCCCCC,inactive
7,O=C(O)C(Cl)(Cl)Br,inactive
8,Cc1ccccc1CCl,inactive
9,CCCCCCC#N,inactive
10,CC(C)=CC1C(C(=O)OCN2C(=O)C3=C(CCCC3)C2=O)C1(C)C (configuration not stated),inactive
11,CC(C)CCON=O,inactive
12,CCCCCCCCn1cc[n+](C)c1,inactive
13,CN=C=O,inactive
14,COCC(=O)N(c1c(C)cccc1C)C(C)C(=O)OC (configuration not stated),inactive
15,ClC(Cl)(Cl)Br,inactive
16,O=[N+]([O-])CCO,inactive

row,Compound,Potency
1,CC1(C)[C@H](C(=O)O[C@H](C#N)c2cccc(Oc3ccccc3)c2)[C@@H]1/C=C(\Cl)C(F)(F)F,inactive
2,C=CC1(C)OC(=O)N(c2cc(Cl)cc(Cl)c2)C1=O (configuration not stated),inactive
3,Cc1cccc(C)c1NC(=O)CN1CCCC1=O,inactive
4,C(CCOCC1CO1)COCC1CO1 (configuration not stated),inactive
5,c1ccc(N2CCNCC2)cc1,inactive
6,ClCCOCCCl,inactive
7,OCC(Cl)CCl (configuration not stated),inactive
8,O=C(Cl)OCCOCCOC(=O)Cl,inactive
9,CCN(CC)Cc1nccn1-c1ccc([N+](=O)[O-])cc1C(=O)c1ccccc1Cl,inactive
10,O=[N+]([O-])c1ccccc1-c1ccccc1,inactive
11,CC(C)(C)C(=O)Cl,inactive
12,NC(=O)OCCCc1ccccc1,inactive
13,O=NN1CCCC1,inactive
14,CC(c1ccc(O)cc1)c1ccc(O)cc1,inactive
15,CCCCCCCCCBr,inactive
16,CCCCCCCCCCOC(=O)c1ccccc1C(=O)OCCCCCCCCCC,inactive
